Laboratory results reported in the supplement of paper PMC4723716.

Test system: Plasmodium falciparum NF54 gametocytes
Assay: viability index relative to DMSO control (fraction); higher = less gametocyte killing
Settings: 12.5 µM, incubation time: 72 h
How it was run: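 P. falciparum NF54 gametocytes of each stage (I–V), in serum-containing medium (0.50% gametocytemia, 1.25% hematocrit, 40 µl), were incubated with compound at 12.5 µM in 384-well plates for 72 hr at 37°C under low oxygen. Wells received 5 µl of 5 µM MitoTracker Red CMXRos for 20 min. Then 5 µl was moved into 40 µl of 500 nM dye in serum-free medium and imaged after 30 min (three fields). The viability index was the gametocyte particle count divided by the plate mean of DMSO wells.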

[1] = gametocyte stage: Stage I viability index
[2] = gametocyte stage: Stage II viability index
[3] = gametocyte stage: Stage III viability index
[4] = gametocyte stage: Stage IV viability index
[5] = gametocyte stage: Stage V viability index

## N=c1n(CCN2CCCCC2)c2ccccc2n1CC(O)c1cccc(Br)c1 (stereo not given)
[1]
  viability index: 0.0133
[2]
  viability index: 0.056
[3]
  viability index: 0.133
[4]
  viability index: 0.267
[5]
  viability index: 0.341

## O=C(Cc1ccccc1)NC(c1ccc(Cl)cc1)c1c(O)ccc2ccccc12 (stereo not given)
[1]
  viability index: 0.0691
[2]
  viability index: 0.316
[3]
  viability index: 0.631
[4]
  viability index: 0.604
[5]
  viability index: 0.857

## CC(C)(C)CC(C)(C)NCC(O)COc1ccc2c(c1)CCC2 (stereo not given)
[1]
  viability index: 0.221
[2]
  viability index: 0.273
[3]
  viability index: 0.615
[4]
  viability index: 0.666
[5]
  viability index: 0.462

## CCC(O)c1ccc(Br)cc1NC(=O)c1cccc(Cl)c1 (stereo not given)
[1]
  viability index: 0.0243
[2]
  viability index: 0.196
[3]
  viability index: 0.598
[4]
  viability index: 0.729
[5]
  viability index: 0.582

## COc1ccc(-n2ccnc2SCC(=O)Nc2cc(C)ccc2C)c(OC)c1
[1]
  viability index: 1.07
[2]
  viability index: 0.949
[3]
  viability index: 0.975
[4]
  viability index: 0.939
[5]
  viability index: 0.989

## O=C(Nc1ccc(Cl)c(Cl)c1)Nc1ccc(Cl)c(Cl)c1
[1]
  viability index: 0.0437
[2]
  viability index: 0.0241
[3]
  viability index: 0.0353
[4]
  viability index: 0.0918
[5]
  viability index: 0.104

## O=C(CSc1ccc2nnc(-c3cccc(F)c3)n2n1)Nc1ccc2c(c1)OCO2
[1]
  viability index: 1.01
[2]
  viability index: 1.02
[3]
  viability index: 1.16
[4]
  viability index: 1.16
[5]
  viability index: 1.37

## O=[N+]([O-])c1ccc(C=NNc2nc3ccccc3[nH]2)cc1
[1]
  viability index: 0.0818
[2]
  viability index: 0.586
[3]
  viability index: 0.911
[4]
  viability index: 0.869
[5]
  viability index: 0.802

## CN(C)CCCNCc1ccc(-c2ccc(F)c(Cl)c2)o1
[1]
  viability index: 0.202
[2]
  viability index: 0.376
[3]
  viability index: 0.376
[4]
  viability index: 0.339
[5]
  viability index: 0.104

## COc1ccc(-c2nc(NC(=O)CS(=O)(=O)c3ccc(F)cc3)sc2C)cc1
[1]
  viability index: 0.307
[2]
  viability index: 0.564
[3]
  viability index: 1.11
[4]
  viability index: 0.888
[5]
  viability index: 0.978

## CC1CN(C(=O)c2sc3ccccc3c2Cl)CC(C)O1 (stereo not given)
[1]
  viability index: 0.768
[2]
  viability index: 0.756
[3]
  viability index: 0.97
[4]
  viability index: 0.912
[5]
  viability index: 0.989

## COc1ccc(C2=C(c3ccc(OC)cc3)C3(c4ccccc4)C(=O)C2(c2ccccc2)C2C(=O)N(c4ccc(C)cc4)C(=O)C23)cc1 (stereo not given)
[1]
  viability index: 0.682
[2]
  viability index: 0.679
[3]
  viability index: 0.949
[4]
  viability index: 1.02
[5]
  viability index: 0.967

## CCCCCCc1cc2cc(-c3csc(C=Cc4ccccc4)n3)c(=O)oc2cc1O
[1]
  viability index: 0.309
[2]
  viability index: 0.313
[3]
  viability index: 0.621
[4]
  viability index: 0.797
[5]
  viability index: 0.636

## CCOc1ccc(C=Cc2nc(=O)c3ccccc3o2)cc1
[1]
  viability index: 0.549
[2]
  viability index: 0.836
[3]
  viability index: 0.85
[4]
  viability index: 0.805
[5]
  viability index: 0.67

## O=C(Nc1ccc(CN2CCOCC2)cc1)c1ccc(-c2cc(Cl)ccc2Cl)o1
[1]
  viability index: 0.302
[2]
  viability index: 0.64
[3]
  viability index: 1.15
[4]
  viability index: 1.04
[5]
  viability index: 1.04

## Cc1ccc(Nc2nc(-c3ccccn3)cs2)cc1
[1]
  viability index: 0.193
[2]
  viability index: 0.22
[3]
  viability index: 0.109
[4]
  viability index: 0.173
[5]
  viability index: 0.121

## CC(Oc1ccc(NC(=O)c2cccs2)cc1)C(=O)c1ccc(Cl)cc1 (stereo not given)
[1]
  viability index: 1.02
[2]
  viability index: 0.883
[3]
  viability index: 0.727
[4]
  viability index: 0.854
[5]
  viability index: 0.974

## CCOC(=O)C1=C(C)N=c2sc(=Cc3ccccc3O)c(=O)n2C1c1ccc(OC)c2ccccc12 (stereo not given)
[1]
  viability index: 0.0358
[2]
  viability index: 0.06
[3]
  viability index: 0.197
[4]
  viability index: 0.468
[5]
  viability index: 0.481

## Cc1cc(NC(=O)c2ccc(-c3ccccc3)cc2)no1
[1]
  viability index: 0.759
[2]
  viability index: 0.877
[3]
  viability index: 0.901
[4]
  viability index: 0.836
[5]
  viability index: 0.681

## Cc1ccc(C2CC(C(F)(F)F)n3nc(C(=O)N4CCN(C(c5ccccc5)c5ccccc5)CC4)cc3N2)cc1 (stereo not given)
[1]
  viability index: 0.576
[2]
  viability index: 0.645
[3]
  viability index: 0.944
[4]
  viability index: 0.804
[5]
  viability index: 0.922

## CCOc1ccc(CCNC(=O)c2cccs2)cc1OCC
[1]
  viability index: 1.14
[2]
  viability index: 0.896
[3]
  viability index: 1.1
[4]
  viability index: 0.884
[5]
  viability index: 0.593

## Cc1cc(Nc2ccc(C)c(Cl)c2)n2nc(C(F)(F)F)nc2n1
[1]
  viability index: 0.881
[2]
  viability index: 1.23
[3]
  viability index: 0.983
[4]
  viability index: 1.08
[5]
  viability index: 0.945

## COc1ccccc1N1C(=N)SC(=Cc2ccc(OCc3ccccc3F)cc2)C1=O
[1]
  viability index: 0.669
[2]
  viability index: 0.654
[3]
  viability index: 0.661
[4]
  viability index: 0.563
[5]
  viability index: 0.403

## CCOc1ccc2nc(C)cc(Nc3ccc(N(C)C)cc3)c2c1
[1]
  viability index: 0.157
[2]
  viability index: 0.571
[3]
  viability index: 0.868
[4]
  viability index: 0.943
[5]
  viability index: 0.857

## CCOc1cc2c(cc1OCC)C(c1cc(Cl)ccc1O)NCC2 (stereo not given)
[1]
  viability index: 0.0411
[2]
  viability index: 0.0883
[3]
  viability index: 0.488
[4]
  viability index: 0.532
[5]
  viability index: 0.675

## CCC(c1ccccc1)c1nn2c(-c3cccs3)nnc2s1 (stereo not given)
[1]
  viability index: 1.04
[2]
  viability index: 0.992
[3]
  viability index: 1.07
[4]
  viability index: 0.875
[5]
  viability index: 0.725

## COc1ccc(C=C2SC(Nc3ccccc3)=NC2=O)cc1
[1]
  viability index: 1.03
[2]
  viability index: 0.768
[3]
  viability index: 0.663
[4]
  viability index: 0.791
[5]
  viability index: 0.727

## Cc1sc(NC(=O)c2ccccc2)c(C(c2cccs2)N2CCN(c3ccccc3)CC2)c1C (stereo not given)
[1]
  viability index: 1
[2]
  viability index: 0.74
[3]
  viability index: 0.905
[4]
  viability index: 0.753
[5]
  viability index: 0.545

## CCOc1c(Br)cc(C2C(C(=O)OC)=CN(C)C=C2C(=O)OC)cc1OC
[1]
  viability index: 0.344
[2]
  viability index: 0.243
[3]
  viability index: 0.353
[4]
  viability index: 0.38
[5]
  viability index: 0.649

## CCCCc1ccc(NS(=O)(=O)c2cc3c4c(c2)CCN4C(=O)CC3)cc1
[1]
  viability index: 0.98
[2]
  viability index: 0.982
[3]
  viability index: 0.992
[4]
  viability index: 1.12
[5]
  viability index: 1.07
